# The entries come from a sample that favours hits as a whole.
# PKM2 inhibitor – qHTS Assay for Inhibitors of Human Muscle isoform 2 Pyruvate Kinase | Pyruvate kinase PKM (Homo sapiens), P14618 | purified PKM2, ATP generation, Kinase-Glo luminescence | Potency, µM (top dose mostly 57.5 µM), for the others: at the top dose activity change, negative = inhibition, hits mostly inhibitors | hit rate 0.058% among 260,000; active = well fitted inhibition curve with a large enough effect; note: nearly all actives have a fitted effect of over 60% in size
# Target sequence (P14618 whole entry, looked up, canonical isoform): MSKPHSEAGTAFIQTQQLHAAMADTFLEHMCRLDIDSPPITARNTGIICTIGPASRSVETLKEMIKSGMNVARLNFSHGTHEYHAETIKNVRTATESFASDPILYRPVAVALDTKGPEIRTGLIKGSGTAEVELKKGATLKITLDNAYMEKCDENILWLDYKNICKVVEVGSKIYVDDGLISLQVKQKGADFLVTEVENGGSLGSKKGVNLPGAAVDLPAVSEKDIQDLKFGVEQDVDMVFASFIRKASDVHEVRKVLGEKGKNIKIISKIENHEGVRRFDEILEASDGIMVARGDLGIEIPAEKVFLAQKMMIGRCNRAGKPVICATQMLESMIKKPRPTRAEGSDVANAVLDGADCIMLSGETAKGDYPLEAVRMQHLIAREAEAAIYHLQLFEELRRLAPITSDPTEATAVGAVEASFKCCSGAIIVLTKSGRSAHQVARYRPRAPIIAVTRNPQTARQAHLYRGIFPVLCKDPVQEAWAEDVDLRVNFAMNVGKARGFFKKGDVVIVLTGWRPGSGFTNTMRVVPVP
#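 Enzyme run at intermediate activity with final 0.1 mM ADP, 0.5 mM PEP (50 mM imidazole pH7.2, 50 mM KCl, 7 mM MgCl2), incubated 1 h at r.t. ATP formed read by Kinase-Glo luminescence, normalized to no-enzyme (full inhibition) and uninhibited wells.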
# * = called active by the depositor; [ ] = another dose, or the depositor's remark. Potency is the fitted concentration of half-maximal effect.
SMILES,PKM2 inhibitor
CCC(=O)Oc1ccc(C(=O)Nc2ccc3c(c2)OCO3)cc1,14.1µM*
COc1ccc(OCC(=O)N2CCN(S(=O)(=O)c3ccccc3[N+](=O)[O-])CC2)cc1,139.7%
CSc1c(-c2ccccn2)c(N)nn1C(=O)C1CCC1,57.1%
COc1ccc2nc(/N=C/c3c(C)[nH]n(-c4ccc(C)cc4)c3=O)sc2c1,14.1µM*
c1coc(-c2nc3ccccc3nc2-c2ccco2)c1,30.3%
COc1ccc(-c2cc3nc(C)n(N)c(=O)c3s2)cc1,3.98µM*
COC(=O)Nc1ccc(C)c2nsnc12,34.8%
Cc1ccc(-c2cc(C(=O)Nc3ccccc3C)c3ccccc3n2)o1,43.0%
COc1ccc(-c2cc3c(nn2)-c2ccccc2C3=O)cc1,15.8µM*
C[c-]1[c-](C)[c-](C)[c-](C)[c-]1C.[Fe].c1cc2nccc(N3CCCC3)[c-]2c1 (configuration not stated),31.9%
Cc1ccsc1/C=C1\CCc2ccccc2C1=O,25.1µM*
COc1cccc(Cn2nc(C(=O)O)c3ccccc3c2=O)c1,37.8%
Clc1nccnc1N/N=C/c1ccc(Br)cc1,14.1µM*
COc1cc(C(c2nnnn2C(C)(C)C)N2CCN(c3nc4ccccc4s3)CC2)ccc1O (configuration not stated),83.3%
CCc1ccccc1N1C(=O)C(Cl)=C(N2CCOCC2)C1=O,30.7%
COc1ccc(S(=O)(=O)c2cnc3ccccc3n2)cc1,44.2%
Cc1ccc(-c2cc(-c3ccc(F)cc3)c(C#N)c(N)n2)o1,47.9%
CCNC(=S)SCCOc1ccccc1C,16.0%
CN(C)c1ccc(/C=N/NC(=O)c2ccccc2O)o1,56.4%
Cc1ccc(-c2nc3ncccn3c2Nc2ccccc2C)o1,68.9%
CCOc1ccc(NS(=O)(=O)c2ccc(NC(=O)c3cccnc3)c(OC)c2)cc1,31.1%
O=C(C1CCC1)N1CCc2cc(S(=O)(=O)Nc3ccc4c(c3)OCO4)ccc21,91.9%
COCCNC(=O)C(Cc1c[nH]c2ccccc12)NC(=O)OCc1ccccc1 (configuration not stated),-2.9%
Cn1c(=O)c2c(SCC(=O)Nc3nccs3)nc(C3CC3)nc2n(C)c1=O,37.0%
COc1ccc(N=Nc2n(C)c3ccccc3[n+]2C)cc1,12.6µM*
SMILES,PKM2 inhibitor
O=[N+]([O-])c1cccc(S(=O)(=O)c2ccc(NCCO)c([N+](=O)[O-])c2)c1,69.3%
COc1ccc(CNC(=O)C2CCN(S(=O)(=O)c3ccc(Br)s3)CC2)cc1,42.7%
c1ccc2c(c1)Cc1cc3cc4c(cc3nc1-2)OCO4,8.91µM*
Cc1n[nH]c(=O)c2c(NC(=O)CSc3nc4ccccc4c(=O)n3CCCO)oc(C)c12,50.0%
O=C1COc2ccc(OCc3ccc(F)cc3)cc21,48.7%
Cc1ccc(C(=O)N/C(=C\c2cn(S(=O)(=O)N(C)C)c3ccccc23)C(=O)NCCN2CCOCC2)cc1,56.3%
CC(C)(C)NC(=O)C1CCC(CNc2c(N3CCCCC3)c(=O)c2=O)CC1 (configuration not stated),5.3%
COc1cc(C(=O)NCCCNc2ccc([N+](=O)[O-])cc2)cc(OC)c1OC,43.9%
COc1ccc(-c2nn(-c3ccccc3)cc2/C=N/NS(=O)(=O)c2ccccc2)cc1,0.7%
Cc1cc(C)nc(NNC2=CC(=[N+]3CCCC3)CCC2)n1,34.9%
O=C1/C(=C/Nc2ccc3c(c2)OCO3)CCc2ccccc21,25.1µM*
CCN(CC)S(=O)(=O)c1cccc(C(=O)N/N=C/c2ccccn2)c1,1.6%
Cc1cc(N(CCO)CCO)ccc1C(c1ccc(N(CCO)CCO)cc1C)c1ccccc1Cl,32.3%
Cc1nn(CCC(=O)N2CCN(S(=O)(=O)c3ccccc3)CC2)c(C)c1C,83.4%
CC(=O)Oc1ccc(N(C(C)=O)S(=O)(=O)c2cccs2)c2ccccc12,34.9%
Brc1ccc(-c2nc(-c3ccccn3)no2)o1,17.8µM*
Cc1ccc(-c2cc(-c3ccc(C)o3)nc(N)c2C#N)cc1,57.9%
COc1ccccc1CNC(=S)Nc1ccc2nc(N3CCN(C)CC3)cc(C)c2c1,71.3%
Cc1cccc2cc(C#N)c(NCCNS(=O)(=O)c3ccc4c(c3)OCCO4)nc12,31.6%
COC(=O)c1ccc(COc2ccc(/C=N/O)cc2OC)o1,53.8%
COc1cccc(CNc2nc3ccccc3n2C(C)C)c1O,52.8%
Cc1cc(C)c(S(=O)(=O)N2CCN(C(=O)CCn3nc(C)c(C)c3C)CC2)c(C)c1,79.7%
CCOC(=O)C1=NN(C(=O)Nc2ccc(OC)cc2)C2C(=O)N(c3cccc(C(F)(F)F)c3)C(=O)C12 (configuration not stated),2.2%
Cc1ccc(C(=O)OCn2ncc(Cl)c(Cl)c2=O)cc1,30.6%
Cc1ccc(C(=O)O/N=C(\N)c2ccccn2)cc1,5.62µM*
Cc1cc(-c2cc(-c3ccc(Cl)cc3)nc(N)c2C#N)co1,55.1%
Cn1c(NCc2c[nH]c3ccccc23)nc2ccccc21,53.4%
Cn1cccc1CC(=O)N/N=C/C=C/c1ccco1,48.2%
